{
  "source": "PubChem BioAssay (NCATS)",
  "note": "Results filed as inconclusive are left out. The source made the active and inactive calls. The call rests on the fitted dose curve; in most records, active means well fitted cell-killing curve with a large enough effect; inconclusive means small, poorly fitted or top-dose-only effect; inactive means no such curve, though single readings can be large or run the other way. Potency means the concentration at half of the fitted maximal effect.",
  "data": [
    {"experiment": "qHTS of pediatric cancer cell lines to identify multiple opportunities for drug repurposing: Primary screen for SJ-GBM2 cells (AID 1347091);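 on activity change, negative = cytotoxic: plate controls were DMSO neutral control for no effect and bortezomib for full effect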", "settings": "SJ-GBM2 viability, CellTiter-Glo luminescence, 48 h; series mostly up to 46 µM; activity change, negative = cytotoxic: at the top concentration", "method_in_brief": "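Viability measured as metabolically active cells via CellTiter-Glo luminescence following 48 hours of compound exposure, 11-point dilutions in confirmatory testing. 500-1,000 cells/well plated 5 hours before dosing; controls were DMSO and 2.3 µM bortezomib.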", "values": [
      {"smiles": "CON=C(C(=O)N[C@@H]1C(=O)N2C(C(=O)O)=C(Cn3ccc(=N)n3CCO)CS[C@H]12)c1csc(N)n1", "activity change, negative = cytotoxic": "6.42% (inactive)"},
      {"smiles": "COc1ccc([C@@H]2CNC(=O)C2)cc1OC1CCCC1", "activity change, negative = cytotoxic": "20.1% (inactive)"},
      {"smiles": "CC(=O)O[C@]1(C(C)=O)CC[C@H]2[C@@H]3C=C(C)C4=CC(=O)CC[C@]4(C)[C@@H]3CC[C@@]21C", "Potency": "14.8 µM (active)"},
      {"smiles": "N#CC(=C(N)Sc1ccc(N)cc1)c1ccccc1C(F)(F)F", "activity change, negative = cytotoxic": "-5.21% (inactive)"},
      {"smiles": "COc1cc(C)c(Sc2cnc(NC(=O)c3ccc(CNC(C)C(C)(C)C)cc3)s2)cc1C(=O)N1CCN(C(C)=O)CC1", "note": "(centres undefined)", "Potency": "4.69 µM (active)"},
      {"smiles": "C[N+]1(C)[C@@H]2C[C@@H](OC(=O)C(O)(c3cccs3)c3cccs3)C[C@H]1[C@@H]1O[C@@H]12", "activity change, negative = cytotoxic": "12.7% (inactive)"},
      {"smiles": "CC(=O)N[C@H]1[C@@H]([C@H](O)[C@H](O)CO)OC(C(=O)O)=C[C@@H]1N=C(N)N", "activity change, negative = cytotoxic": "2.32% (inactive)"},
      {"smiles": "C=C1C[C@@]2(O)O[C@@]3(C[C@H]2C(C)C)[C@H](C)CC[C@H]13", "activity change, negative = cytotoxic": "17% (inactive)"},
      {"smiles": "CS(=O)(=O)N1CCc2c(-c3cnc(N)nc3)nc(N3CCOCC3)nc21", "Potency": "0.209 µM (active)"},
      {"smiles": "Cc1ccc2nc(NCCN)c3ncc(C)n3c2c1", "Potency": "11.8 µM (active)"},
      {"smiles": "O=C(O)C=Cc1ccc(Cn2ccnc2)cc1", "activity change, negative = cytotoxic": "19.7% (inactive)"},
      {"smiles": "CC(=O)N1CCN(c2ccc(OCc3nn(C)c(C)c3-c3cccc4c(CCCOc5cccc6ccccc56)c(C(=O)O)n(Cc5cccnc5)c34)cc2)CC1", "Potency": "1.05 µM (active)"},
      {"smiles": "NC1=N[C@H]2[C@H](CS[C@H]2CCCCC(=O)O)N1", "activity change, negative = cytotoxic": "18.4% [at 16.1 µM] (inactive)"},
      {"smiles": "OCc1ccccc1O[C@@H]1O[C@H](CO)[C@H](O)[C@H](O)[C@H]1O", "activity change, negative = cytotoxic": "20.5% (inactive)"}
    ]}
  ]
}
